Among the data in PubChem BioAssay AID1209 (Sanford-Burnham Center for Chemical Genomics, 2008) are inhibition values, retold here.

“And” between values parts separate entries of the source, which are not always exact repeats. Identical values can stand only once. Out of some 190,000 compounds screened, about 810 (0.43%) were called active. Cut-off read from the data, not from the text of the source: active = inhibition above about 50%; inactive = the rest. The sample as a whole holds a higher share of actives than the screen did.

Mannose-6-phosphate isomerase (Homo sapiens), sequence (P34949 whole entry, looked up): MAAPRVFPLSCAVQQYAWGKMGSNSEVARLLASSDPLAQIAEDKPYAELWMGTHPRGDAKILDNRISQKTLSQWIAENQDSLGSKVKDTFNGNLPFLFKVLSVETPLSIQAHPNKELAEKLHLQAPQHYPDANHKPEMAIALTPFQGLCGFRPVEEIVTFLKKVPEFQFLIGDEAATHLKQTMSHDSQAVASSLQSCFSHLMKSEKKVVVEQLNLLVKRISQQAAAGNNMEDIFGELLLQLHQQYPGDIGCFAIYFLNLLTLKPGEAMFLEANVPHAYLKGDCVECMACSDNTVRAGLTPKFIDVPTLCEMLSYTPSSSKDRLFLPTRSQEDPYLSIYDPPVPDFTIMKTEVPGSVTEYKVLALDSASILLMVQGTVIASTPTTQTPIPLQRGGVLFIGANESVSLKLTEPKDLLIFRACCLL

The assay addresses Mannose-6-phosphate isomerase (Homo sapiens) (UniProt P34949). Kind of assay: MPI enzyme activity inhibition – biochemical, fluorescence intensity, coupled assay, primary screen (AID 1209).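 Note: plate controls were DMSO vehicle for no effect and wells lacking substrate for full effect.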 To be noted: purified PMI enzyme, at 20 µM, active compounds read high.
One may read the inhibition as the drop in the measured response relative to a control, in per cent. As for `Oc1[nH]c2ccccc2c1C=NCC1CCCO1` (stereo unspecified), the inhibition was -2.9% (inactive). To `CCOC(=O)C1=C(Cc2ccc(OC)cc2)C(=O)c2ccccc2C1=O` belongs 22.9% (inactive). Regarding `CC(=O)c1ccc(NC(=S)N2CCN(CCN3C(=O)c4cccc5cccc(c45)C3=O)CC2)cc1`, the inhibition was 10.7% (inactive). Next, `Cc1cccc(NC(=O)c2ccc(NCC3CCCO3)c([N+](=O)[O-])c2)c1` (stereo unspecified): 2% (inactive); `CCc1ccc(NC(=S)Nc2cccc3cnccc23)cc1`: 40.2% (inactive). To `Cc1c(-c2ccccc2)[n+](=O)c(-c2ccc(Cl)cc2)c(C)n1[O-]` belongs 4.1% (inactive); to `COc1cccc(NC(=O)C2CC(=O)N(C)C(=Nc3cccc(F)c3)S2)c1` (stereo unspecified), 15.4% (inactive).

`CN1C(=O)/C(=C\C=C2/CCCN2C)N(C)C1=S`: the inhibition is 53.2% (active). To `Cc1ccc2nc(SCC(=O)N3CCOCC3)[nH]c2c1` belongs -2.9% (inactive).

Turning to `Fc1ccc(Nc2nc3ccccc3s2)cc1`, the inhibition is 7.9% (inactive).

With `CCOc1ccc(NC(=O)N2CCC(c3nc4ccccc4[nH]3)CC2)cc1`, the inhibition was -14.1% (inactive). Next, `COc1cc(C(=O)N/N=C/c2ccc(OC)c(CN3CCN(c4ccc(F)cc4)CC3)c2)ccc1O`: 22.3% (inactive); `Cc1cc(C)cc(OCC(=O)Nc2cccc(-c3nc4ncccc4o3)c2)c1`: -1% (inactive); `O=C(CNCc1ccc(F)cc1)Nc1ccccc1[N+](=O)[O-]`: 5% (inactive).

With `S=C(Nc1ccc2cn[nH]c2c1)Nc1ccc(Cl)cc1Cl`, the inhibition was 55.6% (active). Next, `CC1CCCN(Cc2c(O)ccc3c(=O)c(-c4nc5ccccc5s4)c(N)oc23)C1` (stereo unspecified): 6.9% (inactive); `N#CC1=C2SCN(Cc3ccco3)CN2C(=O)CC1c1ccccc1F` (stereo unspecified): 43.7% (inactive). `CCn1c(C)nc2cc(C(=O)N/N=C/c3cccc(OC)c3O)ccc21`: the inhibition was 5.6% (inactive). In the case of `Cc1cc(N2CCOCC2)nc2ccc(NC(=S)N3CCCCC3C)cc12` (stereo unspecified), the inhibition is 52.4% (active). Next, `COc1cc(C2C3=C(CC(C)(C)CC3=O)OC3=C2C(=O)CC(C)(C)C3)cc([N+](=O)[O-])c1O`: 0.1% (inactive). For the compound `COc1ccc(-c2noc(CN(C(=O)C(C)(C)C)C(C)C)n2)cc1`, the inhibition was 15.9% (inactive).

As to `CC(=O)Nc1nc(NC(=O)/C=C/c2ccccc2)n(-c2ccccc2)n1`, the inhibition is -31.3% (inactive). To `Cc1[nH]n(-c2cccc3ccccc23)c(=O)c1C=Nc1ccc2[nH]c(=O)[nH]c2c1` belongs 14.6% (inactive); to `Cc1ccc(-n2[nH]c(C)c(C=Nc3ccc4[nH]c(=O)[nH]c4c3)c2=O)cc1`, 16.2% (inactive); to `O=C(NCCc1c[nH]c2ccccc12)C(=O)NCC1OCCCN1S(=O)(=O)c1cccs1` (stereo unspecified), 5.3% (inactive). Next, `O=c1[nH]nc(CNc2ccc(Cl)cc2Cl)c2ccccc12`: -11.9% (inactive); `COc1cc(OC)c(-c2c3cc(O)c(=O)cc-3oc3cc(O)c(O)cc23)cc1OC`: 73.9% (active); `O=C(COC(=O)c1cccc(Cl)c1)NCCN1C(=O)CSC1=O`: -6% (inactive). Next, `COc1cc(NC(=S)Nc2cccnc2)cc(OC)c1`: 55.4% (active).

As to `CCN(CC)CCNC(=O)Cn1c(C)cc2ccccc2c1=O`, the inhibition is -2.3% (inactive). To `CC(=O)N1CCN(C(=S)c2ccc(-c3ccc(Cl)cc3)o2)CC1` belongs 63.9% (active); to `Nc1ccn(Cc2ccc(F)cc2)n1`, -1.5% (inactive); to `Cc1ccccc1NS(=O)(=O)c1ccc(C(=O)OCC(=O)NCC(C)C)cc1`, -11.1% (inactive). Turning to `O=C(Nc1ncccn1)c1ccc(C(F)(F)F)cc1`, the inhibition is 4% (inactive).

For the compound `Cc1ccc(C(=O)Nc2ccc(N3CCN(S(C)(=O)=O)CC3)cc2)cc1`, the inhibition is 0.4% (inactive). To `C/C(=C\C(=O)OCC(=O)NCc1ccccc1)C(=O)OCC(=O)NCc1ccccc1` belongs 6% (inactive). Next, `O=C(CCc1ccc(S(=O)(=O)N2CCOCC2)cc1)N/N=C/c1ccc(F)cc1F`: 4.8% (inactive); `CCN1c2ccccc2N(C)C1(C)c1ccccc1` (stereo unspecified): 61.2% (active). To `CCN(CC)c1ccc(NC(=O)COc2ccccc2C)cc1S(=O)(=O)Nc1ccccc1OC` belongs 38.9% (inactive); to `Cc1ccc(C(=O)CC(=O)c2cc(Cl)ccc2O)cc1`, -10.2% (inactive); to `CC(=O)Oc1ccc2c(=O)c(-c3ccccc3)coc2c1`, -0.1% (inactive).

Regarding `Cc1cc(C)n(-c2cc(N3CCN(S(=O)(=O)c4ccc(Br)cc4)CC3)ccc2[N+](=O)[O-])n1`, the inhibition was 13.5% (inactive).

As for `Fc1ccc(-c2nnc3sc(C4COc5ccccc5O4)nn23)cc1` (stereo unspecified), the inhibition is 0.9% (inactive). For `CC(C(=O)NCCS(=O)(=O)c1ccc(Cl)cc1)S(=O)(=O)c1ccc(Cl)cc1` (stereo unspecified), the inhibition was -15.8% (inactive). Next, `CCNC(=O)NC(=O)C(C)SCc1ccccc1C` (stereo unspecified): -8.4% (inactive); `CCOc1ncccc1C(=O)OCC(=O)c1cc(OC)ccc1OC`: -1.1% (inactive); `O=C(Nc1cccc(S(=O)(=O)N2CCOCC2)c1)c1cn(-c2ccccc2)nc1-c1ccc(F)cc1`: 6.6% (inactive). As to `COc1ccc(N2CCN(C(=O)c3cccn4c(=O)c5ccccc5nc34)CC2)cc1`, the inhibition was -5.8% (inactive). Next, `CC1(C)CNc2cc([N+](=O)[O-])ccc2S1`: 1.5% (inactive). `Cc1noc(C)c1C(=O)OCC(=O)C12CC3CC(CC(C3)C1)C2`: the inhibition is 100% (active). Regarding `COc1ccc(C2(c3ccc(O)cc3O)CC(c3ccccc3Cl)NC(=S)N2)cc1` (stereo unspecified), the inhibition is 11.9% (inactive). Next, `C=CCn1c(NC(=O)CC)c(C(=O)OCC)sc1=S`: 17.3% (inactive). Next, `CCOc1ccc(CONS(=O)(=O)c2ccc(NC(C)=O)cc2)cc1Cl`: 16.3% (inactive); `CCCCN1C(=O)Cc2c1nc(N)c1c(N)nc(N(CCC)CCC)c(C#N)c21`: 21.8% (inactive). To `CCOc1cc(CNc2ncn[nH]2)ccc1OCC(=O)NC(C)(C)C` belongs 7% (inactive); to `CCCCn1cnc(C(=O)OCC)c1N`, -3.8% (inactive); to `COC(=O)C1=C(C(=O)OC)SC(=C2C(=S)C(C)(C)N(C(=O)C(C)C)c3ccccc32)S1`, 68% (active).

In the case of `COC(=O)c1cccc(-n2cnnn2)c1`, the inhibition is -6.9% (inactive).

With `Cc1nc2cc(NC(=O)N3CCCCC3)ccc2n1C`, the inhibition is 16.1% (inactive). To `CCn1c(N)c(C(=O)NCC2CCCO2)sc1=S` (stereo unspecified) belongs 70.4% (active); to `CCO/N=C(\C)c1c(O)c(CC)c(-c2ccccc2)n(-c2ccccc2)c1=O`, 9.9% (inactive). In the case of `CCN(CC)S(=O)(=O)c1ccc2c(c1)nc(CCC(=O)Nc1ccc(N3CCOCC3)cc1)n2C`, the inhibition was 3.7% (inactive). In the case of `CCN(CC)S(=O)(=O)c1ccc(OC)c(NC(=O)c2cc3c(=O)n4ccccc4nc3s2)c1`, the inhibition is 10% (inactive).

As for `CNC(=S)N1CCc2cc(OC)c(OC)cc2C1COc1ccc(F)cc1` (stereo unspecified), the inhibition was 10.3% (inactive).

As to `O=[N+]([O-])c1ccc(Sc2n[nH]c(-c3ccncc3)n2)nc1`, the inhibition is 60.8% (active). To `Clc1ccc2[nH]c3c(c2c1)CCc1cn[nH]c1-3` belongs 12.6% (inactive); to `CC1(C#CC[N+]2(C)CCCCC2)CCC2C(O1)c1ccccc1OC2(C)C` (stereo unspecified), 105% (active). Next, `Cc1ccccc1NC(=O)C1c2cccc[n+]2CC(=O)N1Cc1ccc2c(c1)OCO2` (stereo unspecified): -17.8% (inactive). Next, `CCOC(=O)c1sc(N)c(C(=O)Nc2ccccc2OC)c1C`: 60.2% (active); `CN(C)S(=O)(=O)c1cccc(NC(=O)c2cc(-c3cccs3)nn2-c2ccccc2)c1`: 2.9% (inactive); `COc1ccc(C2=Nn3c(nnc3-c3ccco3)SC2)cc1`: -15.3% (inactive). For `CC(C)(C(=O)O)n1cncn1`, the inhibition was -17.9% (inactive). Next, `N#CC1=C2SCN(Cc3ccco3)CN2C(=O)CC1c1c(F)cccc1Cl` (stereo unspecified): -3.1% (inactive); `CCNS(=O)(=O)c1ccc(NC(=S)NCc2ccco2)cc1`: 35.3% (inactive); `COc1ccc(OC)c(-c2c3cc(O)c(=O)cc-3oc3cc(O)c(O)cc23)c1`: 61.1% (active). To `Cc1cccc(N=Cc2cc3c(cc2[N+](=O)[O-])OCO3)c1` belongs 49.7% (inactive); to `O=C1C2C3C=CC(CNS(=O)(=O)c4ccccc4[N+](=O)[O-])(O3)C2C(=O)N1c1ccccc1` (stereo unspecified), -34.8% (inactive). Next, `Cc1oc2c(c1C(=O)O)C(=O)c1ccccc1C2=O`: -55.2% (inactive).

As for `CCn1c(N)c(C(=O)NC)sc1=S`, the inhibition is 67.3% (active). Turning to `CC1(c2ccc([N+](=O)[O-])cc2)CC(C)(C)N(C(=O)c2ccccc2)c2ccccc21` (stereo unspecified), the inhibition was 15.2% (inactive). With `CN(C(=S)Nc1ccc(Oc2ccccc2)cc1)c1ccc(O)cc1`, the inhibition is 64% (active).

Take `Cc1cc(C)c(C(=O)COC(=O)Cn2cnnn2)cc1C`: the inhibition is -10.7% (inactive). Next, `Cc1cc(C)nc(SCC(=O)c2ccc([N+](=O)[O-])cc2)n1`: -11.2% (inactive). To `Cc1ccc(N(C(=O)Cn2nnc3ccccc32)C(C(=O)NC2CCCCC2)c2cn(C)nc2C)cc1` (stereo unspecified) belongs -4.2% (inactive); to `COc1ccc(/C=N/Nc2cc(N3CCCC3)nc(N3CCCC3)n2)cc1`, 32% (inactive); to `O=C(NCc1ccc2c(c1)OCO2)c1cc(-c2ccccc2)on1`, 15.7% (inactive). Turning to `CCCCOc1ccc(C(=O)N/N=C/c2ccc(OCCN3CCCCC3)c(OC)c2)cc1`, the inhibition is 5.7% (inactive). Next, `Cc1ccc(C(=O)Nc2ccc(SC(F)F)cc2)s1`: -11.4% (inactive); `Oc1ccc(-c2csc(-c3ccccc3)n2)cc1O`: 62.6% (active); `O=C(COc1ccc(Cl)cc1)NCC(=O)N/N=C/c1cccs1`: 2.8% (inactive). To `CCOC(=O)c1sc(N)c(C(=O)OC)c1C` belongs 7% (inactive); to `CC1(C)CC2(CC(c3ccccc3)c3ccc(O)cc3O2)NC(=S)N1` (stereo unspecified), -4.8% (inactive). Next, `CC(C)Oc1ccc2c(=O)c(-c3ccccc3)coc2c1`: 0.6% (inactive) and 7.3% (inactive); `CC(=O)c1ccc(NC(=S)N2CCN(c3cccc(Cl)c3)CC2)cc1`: -6.5% (inactive); `COC(=O)c1cccc(-n2[nH]nnc2=S)c1`: 64.8% (active).

Take `Cc1cccc(-n2c(Cc3ccccc3)nnc2SCC(=O)N2CCOCC2)c1`: the inhibition is -6.7% (inactive).
